From PubChem BioAssay AID1159580 (chemical genetic matrix, 2015)
In all, about 5,500 compounds went through this assay and about 2,000 (36%) were called active. Not shown: some 18% with an inconclusive outcome. Cut-off read from the data, not from the text of the source: active = normalized growth mostly below about 0.91 (no sharp cut-off); inconclusive = no clear call, values can overlap the other calls; inactive = mostly above about 0.92. The list shows a part of the results.

Assay: chemical genetic growth profiling, strain panel (AID 1159580);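 note: tested at 20 µM; growth read once vehicle control cultures reached saturation at 30 °C; 1 = growth at the plate median or of vehicle wells; lower values mean less growth of the strain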
Conditions: growth OD
[1] = S. cerevisiae deletion strains, locus YDR150W, strain NUM1, hits give low values
[2] = S. cerevisiae deletion strains, locus YMR263W, strain SAP30, hits give low values
[3] = S. cerevisiae deletion strains, locus YPL055C, strain LGE1, hits give low values
[4] = S. cerevisiae deletion strains, locus YPL241C, strain CIN2, hits give low values

Measured: normalized growth

NCC(O)C1CCCCCCC1 (configuration not stated)
inactive: S. cerevisiae deletion strains, locus YAL040C, strain CLN3, hits give low values 1.01 | S. cerevisiae deletion strains, locus YCL061C, strain MRC1 (second series), hits give low values 1.01 | [1] 0.995 | S. cerevisiae deletion strains, locus YDR363W, strain ESC2, hits give low values 0.994 | S. cerevisiae deletion strains, locus YER002W, strain NOP16, hits give low values 0.999 | [2] 0.999 | S. cerevisiae deletion strains, locus YNL175C, strain NOP13, hits give low values 1.01 | S. cerevisiae deletion strains, locus YNL197C, strain WHI3, hits give low values 1.01 | S. cerevisiae deletion strains, locus YNL224C, strain SQS1, hits give low values 1 | S. cerevisiae deletion strains, locus YOR083W, strain WHI5 (second series), hits give low values 1.04 | [3] 0.992 | [4] 1

COc1ccc(CN2C(=O)CSC2c2ccccn2)cc1 (configuration not stated)
inactive: S. cerevisiae deletion strains, locus YAL013W, strain DEP1, hits give low values 1.01 | S. cerevisiae deletion strains, locus YBR229C, strain ROT2, hits give low values 0.995 | S. cerevisiae deletion strains, locus YCL061C, strain MRC1, hits give low values 0.977 | S. cerevisiae deletion strains, locus YDL101C, strain DUN1, hits give low values 1.01 | S. cerevisiae deletion strains, locus YDL134C, strain PPH21, hits give low values 1 | [1] 1.01 | S. cerevisiae deletion strains, locus YEL061C, strain CIN8, hits give low values 1.01 | S. cerevisiae deletion strains, locus YGR078C, strain PAC10, hits give low values 1.01 | S. cerevisiae deletion strains, locus YHR030C, strain SLT2, hits give low values 0.998 | S. cerevisiae deletion strains, locus YHR087W, strain rtc3, hits give low values 1.01 | S. cerevisiae deletion strains, locus YJL187C, strain SWE1, hits give low values 0.989 | S. cerevisiae deletion strains, locus YJR043C, strain POL32, hits give low values 0.995 | S. cerevisiae deletion strains, locus YJR075W, strain HOC1, hits give low values 1.01 | S. cerevisiae deletion strains, locus YKL190W, strain CNB1, hits give low values 1 | S. cerevisiae deletion strains, locus YLR039C, strain RIC1, hits give low values 0.97 | S. cerevisiae deletion strains, locus YLR058C, strain SHM2 (second series), hits give low values 0.991 | S. cerevisiae deletion strains, locus YLR085C, strain ARP6, hits give low values 0.971 | S. cerevisiae deletion strains, locus YLR262C, strain YPT6, hits give low values 0.953 | S. cerevisiae deletion strains, locus YML094W, strain GIM5, hits give low values 1.02 | S. cerevisiae deletion strains, locus YMR219W, strain ESC1, hits give low values 0.993 | [2] 0.993 | S. cerevisiae deletion strains, locus YNL153C, strain GIM3, hits give low values 0.999 | S. cerevisiae deletion strains, locus YNL298W, strain CLA4 (second series), hits give low values 0.994 | S. cerevisiae deletion strains, locus YNL322C, strain KRE1, hits give low values 1 | S. cerevisiae deletion strains, locus YNR030W, strain Alg12, hits give low values 1 | S. cerevisiae deletion strains, locus YOL006C, strain TOP1, hits give low values 0.988 | [3] 1 | [4] 1.07 | S. cerevisiae deletion strains, locus YPR135W, strain CTF4, hits give low values 0.985 | S. cerevisiae strains, strain wild type, hits give low values 1
